Bioassay records deposited in PubChem by several laboratories.
Anthrax LF prot: Bacillus anthracis LF protease inhibitors, primary screen, biochemical, multiplex microsphere, MLPCN library | inhibition, % at 10 µM | Lethal factor (Bacillus anthracis), P15917 | 360,000 tested, 0.12% active | multiplex microsphere protease cleavage assay | AID 588501, 2011
MazEF act: activators of E. coli MazEF toxin-antitoxin RNase, primary screen, biochemical, fluorescence, uHTS | AID 504720, 2011 | activation, % at 20 µM | FAM/BHQ RNA-DNA oligo cleavage fluorescence, 5 h | 350,000 tested, 0.32% active | Endoribonuclease toxin MazF (Escherichia coli (strain K12)), P0AE70; in the data active = activation above about 50%
Target sequence (P0AE70 whole entry, looked up): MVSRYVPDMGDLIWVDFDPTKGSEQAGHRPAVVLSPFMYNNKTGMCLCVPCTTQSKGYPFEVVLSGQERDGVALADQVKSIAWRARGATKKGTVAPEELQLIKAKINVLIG
Vc quorum ag: inducers of Vibrio cholerae quorum light production without autoinducers, primary screen, BH1578 luxS cqsA deficient, single point | V. cholerae BH1578 lux reporter, luminescence, 6 h | activation, % at 18.7 µM | 350,000 tested, 0.16% active | AID 588436, 2011; in the data active = activation mostly above about 9.7%, no sharp cut-off; inconclusive = no clear call, values can overlap the other calls; inactive = mostly below about 3.7%
Bead autofluor: flagged as autofluorescent in microsphere protease counterscreen; compound autofluorescence counterscreen, microsphere flow cytometry; stronger effect = higher value; fluorescence intensity (concentration not given with the values); 360,000 tested, 3.1% active; in the data active = fluorescence intensity above about 16000; inconclusive = no clear call, values can overlap the other calls
BoNT-F LC inh: BoNT/F light chain protease inhibitors, primary screen, biochemical, flow cytometry, MLPCN library; Botulinum neurotoxin type F light chain protease (Clostridium botulinum); 360,000 tested, 0.22% active; inhibition, % at 10 µM; Multiplex microsphere protease cleavage assay; in the data active = inhibition above about 35%, passing the limit was not always enough; inconclusive = no clear call, values can overlap the other calls
BoNT-A LC inh2: BoNT/A light chain protease inhibitors, primary screen, biochemical, flow cytometry, MLPCN library; multiplex microsphere protease substrate cleavage; AID 588499, 2011; Botulinum neurotoxin type A light chain protease (Clostridium botulinum A str. ATCC 3502); 360,000 tested, 0.17% active; inhibition, % at 10 µM
Large screens that a line does not name were inactive. Shown are actives, neighbours in structure and some others; about 3.9% of the full set was active somewhere. Cut-off read from the data, not from the text of the source, unless noted: active = inhibition above about 30%; inconclusive = no clear call, values can overlap the other calls; inactive = below that.

COc1ccc(C(=O)CC(=O)Nc2ccc([N+](=O)[O-])cc2)cc1	none
COc1ccc2[nH]c(C)c(-c3csc(N)n3)c2c1	none
O=C(CCNC(=O)c1ccc([N+](=O)[O-])cc1)Nc1cc(C(F)(F)F)ccc1N1CCOCC1	none
CCN(CC)c1ccc(/C=C2\CCC(/C=C(\C#N)C(=O)Nc3ccccc3F)=C2N2CCOCC2)cc1	BoNT-A LC inh2 40
Cc1ccc(-c2nc3ccc(C)cn3c2CC2CCCCC2)cc1	none (no result: MazEF act, Vc quorum ag)
Cc1cc(C(=O)C(C)OC(=O)c2cnccn2)c(C)n1-c1ccccc1 (centres undefined)	none
CCOc1ccc(OCc2ccc(C(=O)N3N=C(C(F)F)CC3(O)C(F)F)o2)cc1 (centres undefined)	Bead autofluor 17666
Cc1ccc(Nc2ncnc3c2oc2ccccc23)cc1	none
O=[N+]([O-])c1ccc(Cl)cc1C=NNc1ccccn1	none
Cc1sc(N=Nc2ccc(N(C)C)cc2)[n+]([O-])c1C	none
O=[N+]([O-])c1ccccc1/C=C/CN1CCSCC1	BoNT-F LC inh inconclusive
CCOc1cc(/C=C2/C(=N)N3OC(C)=CC3=NC2=O)ccc1OC(=O)c1ccco1	none
Cc1c(C(C)(C)O)[nH]c2ccc(C(F)(F)F)cc12	none
CN(C)CCCn1c2c3ccccc3ccc2c2oc(=O)c3ccccc3c21	MazEF act 847
CCn1c(C)nc2cc(C(=O)NNS(=O)(=O)c3c(C)c(C)cc(C)c3C)ccc21	Bead autofluor 24040
Cc1ncsc1C(=O)NCc1ccc(N2CCCC2=O)cc1	Bead autofluor 16227
N#Cc1sc2nc3c(cc2c1N)CCCC3	none
CC1(C)C2CC=C(/C=N/NC(=O)c3ccccc3Br)C1C2 (centres undefined)	none
COC(=O)c1c(NC(=O)c2ccc(Br)s2)sc2c1CCC2	Bead autofluor 21623
Cc1cc2c(C)cc(=O)oc2c2c1NCCC2	Bead autofluor 25354
CCCNC(=O)C(Cc1ccccc1)NC(=O)c1ccccc1 (centres undefined)	none
Cc1ccc(S(=O)(=O)N2CCN(S(=O)(=O)c3ccccc3)C2)cc1	Bead autofluor 21096
CC(=O)OCc1c(C(F)(F)F)nn(C)c1Oc1cccc(C(F)(F)F)c1	Bead autofluor 16385
O=C(c1ccc(CS(=O)(=O)Cc2ccc(Cl)cc2)o1)N1CCCC1	Bead autofluor 23181
O=C(CN1CCN(c2nc(-c3ccc(F)cc3)cs2)CC1)NCc1ccc2c(c1)OCO2	Bead autofluor 23682
COc1ccc(N(CC(O)CN2CCCCC2)S(=O)(=O)c2ccc(C)cc2)cc1 (centres undefined)	Bead autofluor 20804, BoNT-A LC inh2 inconclusive
COc1cc2nc(N3CCNCC3)nc(N)c2cc1OC	Bead autofluor 17344
CC(NS(=O)(=O)/C=C/c1ccccc1)C(=O)NCCc1ccc(S(N)(=O)=O)cc1 (centres undefined)	none
O=C(CSc1nnc(NC(=O)c2ccccc2)s1)NC1CCCC1	none
Cc1ccc(N/C=C/C(=O)c2sc(-c3ccccc3)nc2C)cc1	BoNT-A LC inh2 32
N#Cc1nc(Cc2cccc3ccccc23)oc1NCc1ccco1	Bead autofluor 22710
CC(=O)NC(Cc1ccccc1)C(=O)N1CCN(C(=O)c2cccs2)CC1 (centres undefined)	Bead autofluor 16669
CCCCN(C=O)c1c(CC)nc2ccc(C(=O)Nc3cc(-c4ccccc4)ccc3OC)cn12	none (no result: MazEF act)
CCNS(=O)(=O)c1ccc(CCC(=O)NCc2ccccn2)cc1	BoNT-F LC inh inconclusive
CCOC(=O)Cc1nnc(NC(=O)CSc2ncc(-c3ccccc3)nn2)s1	none
CCN(CC)c1ccc(NC2CC(=O)N(CCc3ccc(OC)cc3)C2=O)cc1 (centres undefined)	MazEF act 60
CC1CCCCC12NC(=O)N(CC(=O)N(C)Cc1nc3ccccc3c(=O)[nH]1)C2=O (centres undefined)	none
COc1ccc(Cl)cc1CC=NNC(=O)c1cccc(C)c1O	none
COc1cc2nc(N3CCN(c4cc(C)ccc4C)CC3)nc(N)c2cc1OC	none
O=C(CCC(=O)Nc1ccccc1)NNC(=O)c1cccs1	Bead autofluor 21744
O=c1[nH]c(=O)n(Cc2ccco2)c2c1C(C(F)(F)F)(C(F)(F)F)N=C(CCc1ccccc1)N2	none
OC(Cn1c2ccccc2c2ccccc21)C[n+]1cccc2ccccc21 (centres undefined)	MazEF act 51, Bead autofluor 20032, BoNT-A LC inh2 inconclusive
COc1ccc(C(C)(O)c2nc(-c3ccc4ccccc4c3)cs2)cc1 (centres undefined)	none (no result: MazEF act)
CSCCC(NC(=O)C1CCC(C)CC1)C(=O)O (centres undefined)	Bead autofluor 23567, BoNT-A LC inh2 inconclusive
CCN(Cc1ccccc1)S(=O)(=O)c1cn(C)cn1	none
N#Cc1c(N)nc(N2CCCC2)c(C#N)c1-c1ccc(Cl)cc1	MazEF act 66
Cc1ccc(-c2ccc(S(=O)(=O)N3CCCC3)cc2)cc1	none
COc1cc2c(C#N)c(N3CCN(C)CC3)nc(N)c2c(N)n1	none (no result: MazEF act, Vc quorum ag)
O=C(/C(=C/c1ccc(Cl)cc1)c1nc2ccccc2[nH]1)c1cccs1	Bead autofluor 16724
Cn1cc(CCCC(=O)NCc2ccc(F)cc2)c2ccccc21	none
CCCCCOC(=O)C1C(c2ccccc2)C(C(=O)O)C1c1ccccc1 (centres undefined)	none
O=C(c1ccccc1)n1ccn(-c2ccccc2)c1=S	Bead autofluor 19357, BoNT-A LC inh2 inconclusive
COCCn1c(=S)[nH]c2cc(C(=O)N3CCc4ccccc43)ccc2c1=O	Bead autofluor 24139
COc1ccc(-c2ccc(/C=C3/C(=N)N4C=CSC4=NC3=O)o2)c([N+](=O)[O-])c1	MazEF act 445
O=c1c(-c2nc3ccccc3s2)cccn1Cc1ccccc1	Bead autofluor 22734, BoNT-A LC inh2 inconclusive
CC1CCc2cccc3c2N1c1cc(C#N)c(C#N)cc1O3 (centres undefined)	MazEF act 84, Bead autofluor 23863
COc1ccc(Cl)c(NC(=O)Nc2c(C)n(-c3ccccc3)c(=O)n2C)c1	none
Cc1nn(C)c(Oc2ccccc2)c1CCNC(=O)CCl	none
CCOC(=O)c1ccc(N=C2NC(=O)CS2)cc1	Bead autofluor 23536
CSCCC(NC(=O)C1CCC(C)CC1)C(=O)NCCN1CCOCC1 (centres undefined)	Bead autofluor 22383
CCCS(=O)(=O)NC(=O)C1(C)CCCN(C(=O)c2ccc(C(=O)OC)cc2)C1 (centres undefined)	none (no result: MazEF act)
